DT40 TDP1 CPT: growth inhibition of DT40 Tdp1-/-;hTDP1 cells with camptothecin (screen for TDP1 inhibitors) | chicken DT40 Tdp1-/-;hTDP1 cells + 20 nM CPT, ATP luminescence, 48 h | Potency, µM (titrated, usually from 46.2 µM), most hits filed as inhibitors | 420,000 compounds, 12% hits; also: nearly all actives have a fitted effect of over 55% in size
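Cell growth measured by CellTiter-Glo luminescence after a minimum 48 h, 37 C compound exposure with 20 nM CPT in Tdp1-knockout DT40 cells stably expressing hTDP1, seeded 400/well; qHTS titration format.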
IL-1B inflam inh: inhibitors of inflammasome signaling (IL-1 beta secretion); THP-1 LPS/ATP IL-1B secretion, AlphaLISA, 16 h; stronger effect = lower value; activity change, % at 57.5 µM; 360,000 compounds, 4.7% hits; in the data active = activity change below about -50%; inconclusive = mostly about -30% to -49%
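Secreted IL-1B measured by AlphaLISA bead assay after 16 h compound exposure of THP-1 cells; compounds (final up to 57.5 uM) added 1 h before LPS (250 ng/mL) and ATP (1.25 mM) stimulation; lower signal means less secretion.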
HT1080NT lethal: kills 2HG-producing HT-1080-NT fibrosarcoma cells. Potency, µM (top dose mostly 46.1 µM), actives largely listed as cytotoxic. 360,000 compounds, 1.6% hits. HT-1080-NT fibrosarcoma viability, CellTiter-Glo ATP luminescence, 48 h;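 also: NT is the 2HG producing partner of a matched IDH1 knockdown line; nearly all actives have a fitted effect of over 55% in size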
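Toxicity toward the 2HG-producing NT line was scored as %Activity, normalised to DMSO and no-cell wells, from CellTiter-Glo luminescence after 48 hours' treatment.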
HT1080 IDH1KD tx: kills HT-1080 cells with IDH1 knockdown; HT-1080 IDH1 knockdown viability, ATP luminescence, 48 h; Potency, µM (doses to about 46.1 µM), usual class: cytotoxic; 360,000 compounds, 2% hits; AID 686971
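Assay cells: HT-1080 with IDH1 knockdown, 750 per well, RPMI/5% FBS. Exposure: 48 h at 37 °C following 2 h pre-incubation. Read: CellTiter-Glo luminescence; fitted concentration-response, curve class assigned.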
DT40 TDP1 no CPT: qHTS for Inhibitors of human tyrosyl-DNA phosphodiesterase 1 (TDP1): qHTS in cells in absence of CPT; DT40 Tdp1-/- hTDP1 cells, no CPT, ATP luminescence, 48 h; Potency, µM (top dose mostly 46.2 µM), actives largely listed as inhibitors; 420,000 compounds, 15% hits; also: nearly all actives have a fitted effect of over 55% in size
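Chicken DT40 Tdp1-/- cells stably complemented with human TDP1 were seeded at 400 cells/well with DMSO in place of 20 nM camptothecin. After compound pinning, cells grew at least 48 hr at 37 °C; viability read by CellTiter-Glo luminescence.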
Of the large screens only hits and unclear results are named; the others gave an inactive call. Shown are actives, neighbours in structure and some others; about 19% of the full set was active somewhere. Unless noted, calls follow the shape of the dose curve; as a rule, active = well fitted curve in the direction sought with a large enough effect; inconclusive = small, poorly fitted or top-dose-only effect, or another doubt; inactive = no such curve, though single readings can be large; an effect the other way counts as inactive or inconclusive.

Cc1cccc(C(=O)Nc2ccc(C(=O)N3CCCCC3C)cc2)c1 (configuration not stated)	none
CCN(CC)S(=O)(=O)c1ccc(Cl)c(C(=O)OC2CC(C)OC2=O)c1 (configuration not stated)	HT1080NT lethal inconclusive
CC(NC(=O)c1cc(-c2ccccn2)nc2ccc(Cl)cc12)C1CCCO1 (configuration not stated)	none
COc1ccccc1N1C(=O)C=C(Sc2nc(C)cc(C)n2)C1=O	DT40 TDP1 CPT 1.16µM, DT40 TDP1 no CPT 2.31µM
Cc1ccccc1CNS(=O)(=O)c1c(C(=O)N2CCCC2)c(C)n(C)c1C	none
CCCNc1c(N)c(=O)oc2ccccc12	none
O=C(Nc1ccc(N2CCN(C(=O)c3ccccc3)CC2)cc1)c1ccc2c(c1)OCO2	DT40 TDP1 CPT 15µM, IL-1B inflam inh -78, DT40 TDP1 no CPT 18µM
CCOC(=O)c1cc(-c2ccc(C)cc2)n(CCC(=O)NCCN(C)C)c1C	DT40 TDP1 CPT inconclusive, HT1080NT lethal inconclusive, HT1080 IDH1KD tx inconclusive
O=C(CSc1nc2cc3ccccc3cc2[nH]1)Nc1ccc(F)cc1	DT40 TDP1 CPT inconclusive, HT1080NT lethal inconclusive, HT1080 IDH1KD tx inconclusive, DT40 TDP1 no CPT 23µM
Cc1ccc(NC(=O)Cn2cnc3c(oc4nc5c(cc43)COC(C)(C)C5)c2=O)cc1	DT40 TDP1 CPT inconclusive, DT40 TDP1 no CPT inconclusive
O=C1N(Cc2cccc(Cl)c2)C[C@@H]2C[C@@H](c3cccn3-c3nccs3)N3CCC[C@@]123	DT40 TDP1 CPT inconclusive, IL-1B inflam inh -81.9, HT1080NT lethal inconclusive, HT1080 IDH1KD tx inconclusive, DT40 TDP1 no CPT 16.4µM
CSc1nc(C)c2c(n1)N(c1ccc(C(C)C)cc1)CC2	DT40 TDP1 CPT inconclusive, DT40 TDP1 no CPT 21µM
CN(C(=O)c1ccc(NC(=O)Cc2cccc(NC(=O)C3CCCN(C(=O)CCc4ccccc4)C3)c2)cc1)C1CC1 (configuration not stated)	DT40 TDP1 CPT inconclusive, DT40 TDP1 no CPT inconclusive
CCOc1ccc(NC(=O)C(=O)NCCN2CCN(S(=O)(=O)c3ccc(C)cc3)CC2)cc1	DT40 TDP1 CPT inconclusive, DT40 TDP1 no CPT 9.2µM
Cc1cccc(N(CC(=O)Nc2ccccc2C(F)(F)F)S(=O)(=O)c2ccccc2)c1C	DT40 TDP1 CPT 16.4µM, DT40 TDP1 no CPT 14.6µM (no result: IL-1B inflam inh, HT1080NT lethal, HT1080 IDH1KD tx)
O=C(Nc1nc(-c2ccccn2)cs1)c1cccc(-n2cnnn2)c1	DT40 TDP1 CPT 5.2µM, HT1080NT lethal inconclusive, HT1080 IDH1KD tx inconclusive, DT40 TDP1 no CPT 4.6µM
O=Cc1s/c(=N\S(=O)(=O)c2ccccc2)n(CCCCl)c1Cl	DT40 TDP1 CPT 0.517µM, IL-1B inflam inh -101.5, HT1080NT lethal 7.31µM, HT1080 IDH1KD tx 7.31µM, DT40 TDP1 no CPT 0.731µM
Cn1c(=O)n(C)c2cc(NS(=O)(=O)c3ccc(Cl)cc3)c(NCc3ccccc3)cc21	DT40 TDP1 CPT 10.3µM, DT40 TDP1 no CPT 13µM (no result: IL-1B inflam inh, HT1080NT lethal, HT1080 IDH1KD tx)
COc1ccc2nc(NC(=O)C3CCCN(S(=O)(=O)c4c(C)noc4C)C3)sc2c1 (configuration not stated)	DT40 TDP1 CPT inconclusive, DT40 TDP1 no CPT inconclusive
Cc1noc(C)c1CSc1nnnn1-c1ccc(Cl)cc1	DT40 TDP1 CPT inconclusive, DT40 TDP1 no CPT 14.6µM
Cc1[nH]c2ccccc2c1C1(O)C(=O)N(Cc2ccccc2Cl)c2ccccc21 (configuration not stated)	DT40 TDP1 CPT 5.8µM, DT40 TDP1 no CPT 5.17µM (no result: IL-1B inflam inh, HT1080NT lethal, HT1080 IDH1KD tx)
CCc1ccccc1NS(=O)(=O)c1c(C(=O)N2CCCCCC2)c(C)n(C)c1C	none
CCc1ccc(N2CCn3c2nc2c3c(=O)n(Cc3ccc(F)cc3)c(=O)n2C)cc1	none (no result: IL-1B inflam inh, HT1080NT lethal, HT1080 IDH1KD tx)
COC(=O)[C@@]1(Cc2ccc(F)cc2)[C@H]2c3cc(C(=O)N(C)C)n(Cc4ccc(S(C)(=O)=O)cc4)c3C[C@H]2CN1C(=O)c1ccccc1	DT40 TDP1 CPT 21µM, DT40 TDP1 no CPT inconclusive
CCOc1cc2c3c(c1)C(C)CC(C)(C)N3C(=O)C2=O (configuration not stated)	DT40 TDP1 CPT inconclusive, DT40 TDP1 no CPT 18.4µM
COCCCNC(=O)CN1C(=O)COc2ccc(S(=O)(=O)N3CCOCC3)cc21	none
CC(C)Cn1c(-c2ccc(S(=O)(=O)N3CCCC3)cc2)csc1=Nc1ccccc1	DT40 TDP1 CPT 5.8µM, DT40 TDP1 no CPT 3.26µM (no result: IL-1B inflam inh, HT1080NT lethal, HT1080 IDH1KD tx)
COc1ccc(CCNC2=C(Cl)C(=O)N(CCc3ccccc3)C2=O)cc1OC	DT40 TDP1 CPT inconclusive, DT40 TDP1 no CPT 20.6µM
CC#CCN1c2ccccc2[C@]23C[C@@H](C(=O)OC)N(C(C)=O)C2=NC(C(=O)OC)=C(C(=O)OC)[C@H]13	none
Cc1ccccc1N=CC1=C(O)c2ccccc2C1=O	DT40 TDP1 CPT inconclusive, HT1080NT lethal inconclusive, HT1080 IDH1KD tx inconclusive, DT40 TDP1 no CPT 16µM
CN(CC(=O)Nc1ccccc1Cl)C(=O)COC(=O)C1=COCCO1	none
Cc1ccc(-n2nc(C(=O)N3CCN(c4ccc(F)cc4)CC3)c(=O)n(C)c2=O)cc1	none (no result: IL-1B inflam inh, HT1080NT lethal, HT1080 IDH1KD tx)
C[C@@H]1CN([C@H](C)CO)C(=O)c2cccc(NC(=O)NC3CCCCC3)c2O[C@@H]1CN(C)C(=O)Nc1ccc(C(F)(F)F)cc1	DT40 TDP1 CPT 16µM, IL-1B inflam inh -67, HT1080NT lethal inconclusive, HT1080 IDH1KD tx inconclusive, DT40 TDP1 no CPT inconclusive
CCc1nc2c(OCc3cccc(Cl)c3)cccn2c1N(C)C(=O)c1ccncc1	DT40 TDP1 CPT inconclusive, DT40 TDP1 no CPT inconclusive
CCOc1ccccc1N1CCN(c2nc(N)c(C#N)c(CC#N)c2C#N)CC1	DT40 TDP1 CPT inconclusive, DT40 TDP1 no CPT 21µM
COc1ccc(NC(=O)CSc2ncnc3c2cnn3CCc2ccccc2)cc1	none
CC(C)CCN(CC(=O)NCc1ccc(F)cc1)S(=O)(=O)c1ccccc1F	DT40 TDP1 CPT 23.1µM, IL-1B inflam inh -79.6, DT40 TDP1 no CPT inconclusive
CC(C)NC(=O)c1cc(C2CCCCN2S(=O)(=O)c2ccc(F)cc2F)on1 (configuration not stated)	DT40 TDP1 no CPT inconclusive
Cn1c(=O)c2c(nc(NCCNC(=O)c3ccco3)n2Cc2ccc(Cl)cc2Cl)n(C)c1=O	DT40 TDP1 CPT inconclusive, DT40 TDP1 no CPT inconclusive
O=c1oc2ccccc2cc1-c1nc2c(s1)CCCC2	DT40 TDP1 CPT inconclusive, DT40 TDP1 no CPT inconclusive
CCOc1ccccc1NC(=O)CS(=O)(=O)c1cn(CC(=O)N2CCOCC2)c2ccccc12	none
CCCc1nc2ccc(C(=O)OC)cn2c1Cc1cccc(F)c1	DT40 TDP1 CPT inconclusive, HT1080 IDH1KD tx inconclusive, DT40 TDP1 no CPT inconclusive
